The subject of this test is PPARg:RXRa DBDmut IVT, anti-RXR (DBD mutation: RXRa K156A/R161A, NR concentration 270 nM, RXRa partner concentration 90 nM). The test is described as follows: PBM binding z-score (relative to random genomic background probes); higher = stronger binding; sequences stand for … in GC…GCGATTGACAGCGTAGAATGAAGG
In a few lines: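 Probes were double-stranded and carried 34-nt variable regions with direct-repeat seeds, single-nucleotide variants, half-site ablations and random human genomic background sequences, printed on custom Agilent 4×180K protein-binding microarrays. Arrays were incubated 1 h with ligand-free nuclear receptor dimers in PBS pH 7.4, 2% milk, 0.02% Triton X-100, 1 mM DTT, 0.2 mg/mL BSA and 0.4 mg/ml salmon testes DNA. Antibodies against each partner (one per run) detected binding, and scanned fluorescence was regression-normalized. Binding z-scores use the random background probes as reference.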
In the case of ATCGCAAGGTCGACGAGGTGAGTATACACCGTTT, the PBM binding z-score was -0.013.
Then GCTAGTTGGTCAGTAAAAGGTCACACCCCGGTCG, with 0.618; and ACTAGAAGGCCAAGTTTGGGTCACTCAAACAAAG, with 0.0334.
Then TATACAGGGTCAAAGTCCAGAGTACGAATGTCGA, with 2.42; and GCTGCTAGGTCAGGTTGATCAGCTAACGGGTACG, with 3.25.
In the case of TCATATGGGTAATACAGGTGAAAGTCGGCATCTA it was 3.38.
With ACTAGCAGGTCAAGTTTGGGTCACTCAAACAAAG, the PBM binding z-score was found to be 4.12.
Then TCTATTAGTTGAAGGCCAACCGACGAGTCCGTTT, with 2.37.
Then TTACCAAGGTGAAAGGTTGTTGATGCACGCCTTG, with 2.7; and CGAACTCGGTCATCCAGGACAGTGAATACATTGA, with 3.58.
In the case of TCATAGAGGTAAAAGGTGAAAGTCGGTGTGGTAA it was 2.72; in that of TTACCAAGGTGAGCTGAGGTCGTTGAACCAACTC, 0.903; in that of TAGCCTAGGTCATTGGGCCAGTATCGTACGCATC, 2.91.
AGAACTAGGGCAATGAGTTGATAGCACGGGTGGC yielded a PBM binding z-score of 7.38.
Then CCTACTGGACCATTCAGAGGTCATTGATCATATG, with 2.24.
In the case of CGTCCAAGGTCAAAGGACAGTGAAGAGATGACGG it was 2.81.
In the case of CGTCAAAGATCAACTAAGGTAACGTAAAGCACGC it was -0.00407; in that of TAGCCTAGGTCATGTGCCAGTATACCACGCGAAC, 1.78.
Take TCATATAGGTAAACGCTAGGTGAAAGTCCGATCT: the PBM binding z-score is 4.49.
Consider CCGACTGGGGCATAAGGATACCATAAGCCAGCCC, for which the PBM binding z-score was 2.56.
Then AATACAGGGTCATTGTAGGCCAGAGTACGCACAG, with 2.56; and ATAGAAAGGTCGAGGTGAGTATAGAGAAAGGGAA, with 0.449.

(Values after the supplement of paper PMC6555819.)
